# Source: PubChem
# An excerpt weighted towards active compounds, which were near 4.5% of everything screened.
# Rtt109 Vps75: C. albicans Rtt109 histone acetyltransferase inhibition | 330,000 tested, 0.16% active | purified Rtt109/Vps75, ThioGlo CoA-SH fluorescence, 4 h | inhibition, % at 34.9 µM | AID 540336;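 active = inhibition of at least 50% in every replicate; inconclusive = best replicate reaches 50% inhibition but some replicates fall short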
# Target sequence (Q5AAJ8 whole entry, looked up): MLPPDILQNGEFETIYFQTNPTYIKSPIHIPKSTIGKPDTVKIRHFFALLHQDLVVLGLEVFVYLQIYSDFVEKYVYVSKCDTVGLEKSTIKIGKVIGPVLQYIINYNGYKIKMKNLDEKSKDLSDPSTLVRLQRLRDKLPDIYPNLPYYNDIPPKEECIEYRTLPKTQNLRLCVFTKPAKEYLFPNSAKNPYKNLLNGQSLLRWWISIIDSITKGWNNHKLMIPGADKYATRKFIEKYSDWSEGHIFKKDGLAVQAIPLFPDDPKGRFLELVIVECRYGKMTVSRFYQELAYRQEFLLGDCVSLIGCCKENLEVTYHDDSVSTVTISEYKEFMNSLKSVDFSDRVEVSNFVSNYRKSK
# Efflux pump mplx: blocks antifungal efflux pumps in multiplex yeast assay; 330,000 tested, 0.44% active; inhibition, % at 10 µM; S. cerevisiae Candida pump triplex, Nile Red efflux;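 active = plate passing quality check with inhibition over a set limit, or well fluorescence over plate mean plus 4 SD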;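 also: Nile Red retained in pooled yeast measured as flow cytometry median fluorescence; 0% = buffer negative control and 100% = Enniatin B positive control; higher means more Nile Red kept so more efflux inhibition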
# ALR H2O2 inh: human ALR oxidase inhibition via reduced H2O2; 290,000 tested, 3.8% active; P55789; inhibition, % (no concentration beside the values); purified ALR, DTT oxidation, H2O2 HRP-luminol luminescence;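 active = mean replicate inhibition above about 79%, with every replicate also reaching it, limit read from the data; inconclusive = only one of the two criteria met; inactive = mean below limit and not every replicate reaching it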
# Rce1 inhib: yeast Ras-converting enzyme inhibition; Q03530; yeast membranes, quenched prenylated peptide cleavage fluorescence; calls only; 290,000 tested, 0.27% active; AID 2563;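 active = fall in fluorescence gain of 50% or more versus controls, with final raw signal at or below 3038400; inconclusive = same 50% fall but final raw signal above 3038400; inactive = fall in fluorescence gain under 50%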;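 also: plate controls were neutral control wells for no effect and wells lacking membranes for full effect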
# Target sequence (Q03530 whole entry, looked up): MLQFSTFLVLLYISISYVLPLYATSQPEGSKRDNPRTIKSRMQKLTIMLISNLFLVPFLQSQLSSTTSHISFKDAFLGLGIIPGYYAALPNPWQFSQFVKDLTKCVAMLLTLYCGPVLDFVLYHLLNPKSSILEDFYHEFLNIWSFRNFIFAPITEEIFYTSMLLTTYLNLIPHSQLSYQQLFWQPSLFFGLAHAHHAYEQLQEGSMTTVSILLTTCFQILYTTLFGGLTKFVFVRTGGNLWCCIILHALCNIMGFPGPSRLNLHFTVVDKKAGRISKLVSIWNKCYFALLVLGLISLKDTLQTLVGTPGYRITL
# GRK2 inh: inhibitors of human GRK2 displacing RNA aptamer. P25098. AID 488847. bead flow cytometry, FAM-aptamer displacement from GRK2. inhibition of aptamer binding, % at 10 µM. 330,000 tested, 0.59% active;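 active = inhibition of aptamer binding above 40%, roughly 3 SD of noise, on plates passing a quality check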;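 also: median bead fluorescence of bound FAM aptamer so fluorescent compounds give negative values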
# HDAC3 inh: blocks human histone deacetylase 3. AID 2718. 320,000 tested, 0.15% active. recombinant HDAC3, fluorogenic peptide/trypsin coupled, fluorescence. O15379. inhibition, % at 8.3 µM; in the data active = inhibition above about 26%, passing the limit was not always enough; inconclusive = no clear call, values can overlap the other calls
# Starred values were filed as active, the others as inactive; i = inactive; ? = inconclusive; / = no result given; + = active, no number.
SMILES,Rtt109 Vps75,Efflux pump mplx,ALR H2O2 inh,Rce1 inhib,GRK2 inh,HDAC3 inh
COc1ccc(C2Nc3ccccc3NC3=C2C(=O)CC(C)(C)C3)cc1 (stereo not drawn),2.0,-0.2,57.2,i,2.0,-3.1
Cc1nn(C2CCS(=O)(=O)C2)c2nc(C3CC3)cc(C(=O)Nc3ccc(C(N)=O)cc3)c12 (stereo not drawn),50.1*,/,/,/,/,/
CCCOC(c1ccccc1)(c1ccc(C(F)(F)F)cc1)C(Oc1nc(C)cc(C)n1)C(=O)O (stereo not drawn),3.8,0.2,96.3*,i,0.0,-0.2
CC(C)(C)CC(C)(C)NC(=O)CSCC(=O)Nc1ccc2ccccc2c1,-1.7,-0.1,98.9*,i,2.0,?
CN1c2ccccc2C(O)=C(C(=S)Nc2ccccc2)S1(=O)=O,6.5,-0.1,48.3,i,3.0,1.2
CC(=O)C1=C(O)C(=O)N(c2ccc(C(=O)O)cc2)C1c1ccc([N+](=O)[O-])cc1 (stereo not drawn),1.0,0.2,43.4,i,0.0,0.8
Nc1nc2c(nc(SCc3ccccc3Br)n2C2OC(CO)C(O)C2O)c(=O)[nH]1 (stereo not drawn),6.8,-0.1,86.4*,i,4.0,-1.5
CCn1cnc2sc(C(=O)N3CCN(c4ccc(OC)cc4)CC3)c(C)c2c1=O,18.7,0.2,80.8*,i,1.0,2.7
O=C(CSc1nnc(SCc2ccccc2)s1)N/N=C/C=C\c1ccco1,-1.1,0.0,97.3*,i,5.0,13.4
Cc1ccc(-c2nc(CS(=O)CC(=O)NCCCN3CCN(Cc4ccccc4)CC3)c(C)o2)cc1 (stereo not drawn),36.3,-0.1,98.8*,i,0.0,6.8
CC(C)C(=O)Nc1ccc(-c2nc3ccccc3c(=O)o2)cc1,0.0,0.1,/,i,0.0,55.6*
CCOc1ccc(N2C(=O)CC(Sc3n[nH]c(-c4ccccc4)n3)C2=O)cc1 (stereo not drawn),-1.0,-0.2,98.7*,/,0.0,-6.7
COc1ccc(-c2cn(CCO)c(-c3ccncc3)n2)cc1,-10.8,0.0,15.6,/,2.0,-1.9
O=C(NCc1nnc(SCC(=O)N2CCN(c3ccccc3)CC2)o1)c1c(F)cccc1F,11.6,1.3,?,i,0.0,-4.1
COc1ccccc1C(=O)N/C(=C\c1cn(C)c2ccccc12)C(=O)N1CCOCC1,-10.2,0.0,27.4,i,0.0,6.9
O=C(CSc1ccccc1C(=O)N1CCN(c2ccccc2)CC1)N1CCCC1,3.4,-0.3,98.4*,/,1.0,-7.4
O=C(O)c1cc(O)ccc1N=Nc1ccccc1,2.4,0.0,2.8,i,3.0,14.4
Cc1cccc2sc(NNC(=O)C3=COCCO3)nc12,0.9,0.0,26.3,i,0.0,-1.2
O=C(Cc1ccccc1[N+](=O)[O-])OCc1cccc([N+](=O)[O-])c1,/,0.1,/,i,0.0,-4.1
Cc1cc(N2CCOCC2)n2cc(-c3ccccc3)nc2n1,16.3,-0.1,40.5,+,0.0,-18.1
O=C(O)c1ccc(Nc2nc3ccc(Cl)cc3[nH]2)cc1,3.8,0.1,47.2,+,0.0,-7.2
O=C(COC(=O)CN1C(=O)c2ccccc2C1=O)Nc1cccc(F)c1,-0.5,-0.2,-0.9,/,0.0,8.0
Cc1ccc(C(=O)N/N=C\C=C\c2ccc(Br)cc2)cn1,10.4,0.2,-1.9,i,36.0,2.7
COc1ccc(C(=O)CNc2cccc(F)c2)cc1,-11.8,1.4,29.7,i,2.0,-5.8
Cc1noc(C)c1S(=O)(=O)N(C)C[C@H]1Oc2c(cccc2N(C)C)C(=O)N([C@H](C)CO)C[C@@H]1C,3.2,0.1,/,/,1.0,-1.1
SMILES,Rtt109 Vps75,Efflux pump mplx,ALR H2O2 inh,Rce1 inhib,GRK2 inh,HDAC3 inh
COCCN(Cc1nnc(-c2cccs2)o1)C(=O)CN1C(=O)NC2(CCCCC2)C1=O,/,-0.1,-6.1,/,0.0,1.9
O=C(Nc1ccn(CCCNCCCN2CCCC2=O)c(=O)n1)OCc1ccccc1,2.7,/,/,/,/,/
CCOC(=O)CN1CCc2c(C)nc3c(-c4ccc(OC)c(OC)c4)cnn3c21,-25.5,0.0,83.5*,i,1.0,5.6
CCCC(=O)n1nc(-c2ccco2)nc1N,2.6,-0.2,7.3,i,1.0,40.3*
Cc1ccc(C(=O)CSc2nnc(-c3cccs3)n2C)o1,-20.3,-0.1,49.4,i,1.0,4.1
Cc1cc(C)nc(Nc2ccc(O)cc2)n1,-5.2,-0.1,99.7*,i,0.0,5.5
CC(C)C(=O)Nc1c2c(nc3ccccc13)N(C)CC2,-29.1,-0.1,-6.4,+,1.0,-33.4
Cc1ccc2c(c1)CCCN2CC(=O)N(C)c1c(N)n(Cc2ccccc2)c(=O)[nH]c1=O,-2.9,0.2,90.8*,/,0.0,-3.6
CSc1nc(Cl)cc(Nc2ccc(O)cc2)n1,-5.5,0.4,99.2*,i,0.0,2.4
O=S(=O)(CS(=O)(=O)c1ccccc1)c1ccccc1,6.8,/,/,/,/,/
Cc1ccc(-c2cc3cccc[n+]3cc2-c2ccc(C)cc2)cc1,9.3,0.1,15.6,+,0.0,-15.5
Cc1ccc(NC(=S)NNc2ccc([N+](=O)[O-])cc2S(=O)(=O)Nc2ccccc2C(=O)O)cc1C,-4.2,0.8,/,i,0.0,11.1
O=S(=O)(c1ccc(Cl)s1)N1CCCc2cccc(O)c21,-0.7,0.2,98.8*,i,0.0,2.3
Cc1nn2c(=S)[nH]nc2[nH]c1=O,-2.0,0.4,94.8*,i,0.0,14.1
O=C1NC2=C(C(=O)OC2)C(c2ccc(OC(F)(F)F)cc2)N1 (stereo not drawn),-10.7,-0.1,-4.3,i,0.0,-1.0
CCc1nn(CC(=O)NCCCN2CCc3ccccc3C2)c(=O)c2cc3sccc3n12,6.4,0.1,95.2*,i,0.0,16.7
N#CCCN(C(=O)CSc1ccc2c(c1)OCCO2)c1ccccc1,15.6,0.0,88.5*,i,0.0,0.8
Nc1n[nH]c(N)c1N=Nc1ccc(Cl)cc1Cl,-3.3,0.0,7.9,i,3.0,10.2
COc1cc(C(=O)NS(=O)(=O)c2ccccc2C)ccc1Cc1cn(C)c2ccc(NC(=O)OC3CCCC3)cc12,/,-0.1,97.3*,i,1.0,7.7
CC(C)C(=O)Nc1nnc(SCC(=O)NC2CCCC2)s1,0.2,0.1,-12.9,i,0.0,-6.4
CCN1CCN(c2nc3c(c(=O)[nH]c(=O)n3C)n2CCSc2nc3ccccc3s2)CC1,0.7,0.0,/,i,0.0,4.4
O=C(CNS(=O)(=O)c1ccc([N+](=O)[O-])cc1)N/N=C\c1ccc(O)cc1,7.2,0.0,99.2*,i,0.0,0.3
Cc1nc(C)c(/C(O)=C\c2nc3ccc([N+](=O)[O-])cc3oc2=O)o1,/,0.0,98.9*,i,3.0,10.9
c1ccc(Cn2nnnc2C(c2ccccn2)N2CCOCC2)cc1 (stereo not drawn),62.6*,-0.1,-16.9,i,0.0,15.0
